This passage reports Potency results from PubChem BioAssay AID588342 (National Center for Advancing Translational Sciences (NCATS), 2011).

About 25,000 (6.9%) of roughly 360,000 compounds were called active. Entries that show only a call come without a potency. Not shown: some 9% with an inconclusive outcome. Calls come from the whole dose curve; as a rule, active = well fitted inhibition curve with a large enough effect; inconclusive = small, poorly fitted or top-dose-only effect; inactive = flat fitted curve, though single readings scatter. The sample as a whole holds a higher share of actives than the screen did.
Potency is the fitted concentration of half-maximal effect.

Sequence of Luciferin 4-monooxygenase (Photinus pyralis) (P08659 whole entry, looked up): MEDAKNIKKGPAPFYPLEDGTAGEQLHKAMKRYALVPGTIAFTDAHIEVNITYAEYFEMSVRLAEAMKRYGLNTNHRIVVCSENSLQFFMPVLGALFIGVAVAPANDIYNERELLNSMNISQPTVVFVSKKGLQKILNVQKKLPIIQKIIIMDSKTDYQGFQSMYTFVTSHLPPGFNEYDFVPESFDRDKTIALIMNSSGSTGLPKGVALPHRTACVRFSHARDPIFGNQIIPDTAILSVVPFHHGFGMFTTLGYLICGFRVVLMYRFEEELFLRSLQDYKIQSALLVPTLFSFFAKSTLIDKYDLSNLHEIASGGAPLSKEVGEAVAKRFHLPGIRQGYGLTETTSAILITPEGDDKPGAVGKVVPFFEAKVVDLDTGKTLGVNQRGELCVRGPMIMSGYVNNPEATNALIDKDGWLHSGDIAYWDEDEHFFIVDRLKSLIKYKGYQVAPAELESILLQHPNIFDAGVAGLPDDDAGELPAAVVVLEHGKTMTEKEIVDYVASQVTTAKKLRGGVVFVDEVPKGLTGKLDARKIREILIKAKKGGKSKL

In this assay the target is Luciferin 4-monooxygenase (Photinus pyralis) (UniProt P08659). In words: qHTS profiling assay for firefly luciferase inhibitor/activator using purifed enzyme and Km concentrations of substrates (counterscreen for miR-21 project). Note: nearly all actives have a fitted effect of over 55% in size. The following applies: purified FLuc, luminescence inhibition; series mostly up to 57.5 µM. The procedure, abridged:
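Biochemical qHTS of compounds, final roughly 60 µM downward over six points, against 10 nM purified firefly luciferase using Km concentrations of substrates (10 uM D-luciferin, 10 uM ATP) in Tris acetate pH 7.5 buffer; luminescence output.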
In the case of `Cc1ccc(C(NC(=O)N2CCCC2)C(Cl)(Cl)Cl)cc1F` (centres undefined), the Potency entry is “inactive”. Consider `Cc1ccnc(NC(=O)CCCOc2ccccc2)c1`, for which the Potency entry is “inactive”. The same measure for `CCOc1ccc(OCC)c(NS(=O)(=O)c2ccc3[nH]c(=O)ccc3c2)c1`: “inactive”; for `CCN(CC)CCCNC(=O)COc1ccc2oc3c(c2c1)CCCC3`: “inactive”. For the compound `Cc1csc(NC(=O)Nc2ccccc2[N+](=O)[O-])n1`, the Potency is 4.78 µM (active).

`COc1ccc(CNC(=O)c2cc3cccc(OC)c3oc2=O)cc1`: the Potency result is “inactive”.

`Cc1cccc(NC(=O)N2CCN(C)c3ncccc32)c1C`: the Potency result was “inactive”. The same measure for `COc1ccc(NC(=O)CCN2C(=O)/C(=C/c3ccc4c(c3)OCO4)SC2=S)cc1`: “inactive”; for `O=C(C1COc2ccccc2O1)N(Cc1cccnc1)c1nc2c(F)cc(F)cc2s1` (centres undefined): “inactive”. The same measure for `COc1ccccc1N1CCN(C(=O)C(=O)N/N=C/c2ccccc2F)CC1`: “inactive”. The same measure for `Nc1ccc(C(=O)NCc2ccccc2)cc1`: “inactive”; for `Cc1ccc2nc(SCC(=O)NC3CCCC3)[nH]c2c1`: “inactive”. As to `O=C(Nc1c(C(=O)N2CCN(c3ccc(F)cc3)CC2)oc2ccccc12)c1ccco1`, the Potency entry was “inactive”. Regarding `CCCCC(=O)OC1=CN(Cc2ccccc2)S(=O)(=O)c2ccccc21`, the Potency entry is “inactive”. The same measure for `O=C(N/N=C/c1cc2c(cc1Br)OCO2)C1COc2ccccc2O1` (centres undefined): 13.5 µM (active); for `COc1ccc(Cl)cc1NC(=O)C(C)Sc1nc2c(c(=O)[nH]1)CCCC2` (centres undefined): “inactive”.

For the compound `COc1ccc(-c2[nH]nc(-c3ccccc3)c2-c2nc3ccccc3[nH]2)cc1`, the Potency entry was “inactive”. As to `O=C(NCCC1=CCCCC1)c1ccc(-n2cncn2)cc1`, the Potency is 15.1 µM (active). As for `COc1cc2nc(SCC(=O)Nc3ccccc3F)n3nc(-c4ccccc4)nc3c2cc1OC`, the Potency result was “inactive”. The same measure for `CC(C)(C)NC(=O)CSC(=Nc1ccccc1F)NC#N`: “inactive”. Next, `CC(Sc1oc(-c2ccco2)nc1S(=O)(=O)c1ccc(Br)cc1)c1ccccc1` (centres undefined): “inactive”. Next, `O=C(Cc1c(F)cccc1Cl)Nc1ncc([N+](=O)[O-])s1`: 21.3 µM (active).

Consider `O=C(CSc1ncn[nH]1)Nc1nc(-c2cccc([N+](=O)[O-])c2)cs1`, for which the Potency entry was “inactive”. Regarding `CCc1noc(C)c1C(=O)NNC(=O)c1ccc(F)cc1`, the Potency result is “inactive”.

For the compound `Cc1cccc(NC(=O)CSc2nc3[nH]ncc3c(=O)[nH]2)c1`, the Potency entry was “inactive”. The same measure for `COc1ccccc1C1CCN(C(=S)Nc2ccc(Br)cc2)CC1`: “inactive”; for `Cc1ccc(OC(=O)c2ccccc2C(=O)OCC(F)(F)C(F)F)cc1`: “inactive”; for `Cc1cc(C)nc(SCc2nnc(SCC(=O)Nc3ncc(C)s3)n2Cc2ccco2)n1`: “inactive”.

Consider `O=C(NCCCO)C(=O)Nc1c2c(nn1-c1ccc(F)cc1)CSC2`, for which the Potency entry is “inactive”. The same measure for `COCCn1c(SCC(=O)c2cc(C)ccc2C)nc2cc(C(=O)NC3CCCC3)ccc2c1=O`: “inactive”; for `Cc1cc(/C=N/NC(=O)c2cccnc2)c(C)n1CC(C)C`: 7.57 µM (active). Take `O=C(/C=C/c1ccc(N2CCOCC2)cc1)c1ccccc1`: the Potency is 0.953 µM (active). `CC(C)(C)c1ccc(NC(=O)NCc2ccco2)cc1`: the Potency is 23.9 µM (active). The same measure for `Cc1ccc2c(N)c(C(=O)c3ccccc3)sc2n1`: 21.3 µM (active).
